Hits are enriched below; roughly 3.3% of the tested compounds scored in any of these assays.
Mcl-1 Bim block: human Bim-Mcl-1 interaction inhibition | Bead-based flow cytometry, Bim peptide-Mcl-1 binding | inhibition, % at 10 µM | hit rate 0.1% among 190,000 | Q07820 | AID 1009; in the data active = inhibition above about 40%
Target sequence (Q07820 whole entry, looked up): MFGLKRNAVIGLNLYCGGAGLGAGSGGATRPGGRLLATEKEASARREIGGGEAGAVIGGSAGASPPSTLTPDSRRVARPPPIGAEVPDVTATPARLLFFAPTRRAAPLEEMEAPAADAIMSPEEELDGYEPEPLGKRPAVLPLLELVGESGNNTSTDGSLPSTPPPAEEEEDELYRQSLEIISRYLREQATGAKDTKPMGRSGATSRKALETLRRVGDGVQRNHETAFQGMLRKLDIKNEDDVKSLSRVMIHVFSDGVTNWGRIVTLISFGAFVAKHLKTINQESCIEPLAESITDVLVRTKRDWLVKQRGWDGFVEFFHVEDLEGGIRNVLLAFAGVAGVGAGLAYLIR
eIF4E 4G PPI: inhibitors of eIF4E and eIF4G interaction in translation initiation; P63073+Q04637; TR-FRET eIF4E-eIF4GI(517-606) binding, 2 h; inhibition, % at 21.7 µM; hit rate 0.37% among 220,000
NCF1 inh: p47phox (human) inhibition; p47phox/p22phox peptide binding, fluorescence polarization, 2 h; inhibition, % at 24.7 µM; P14598; hit rate 0.53% among 220,000
14-3-3 Bad PPI: disrupts binding of bovine 14-3-3 zeta to phospho-Bad peptide. TR-FRET 14-3-3zeta/Dy647-pBad peptide displacement, 1 h. hit rate 0.71% among 220,000. inhibition, % at 21.7 µM. AID 781. P63103;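 active = inhibition above about 70%, limit read from the data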
Target sequence (P63103 whole entry, looked up): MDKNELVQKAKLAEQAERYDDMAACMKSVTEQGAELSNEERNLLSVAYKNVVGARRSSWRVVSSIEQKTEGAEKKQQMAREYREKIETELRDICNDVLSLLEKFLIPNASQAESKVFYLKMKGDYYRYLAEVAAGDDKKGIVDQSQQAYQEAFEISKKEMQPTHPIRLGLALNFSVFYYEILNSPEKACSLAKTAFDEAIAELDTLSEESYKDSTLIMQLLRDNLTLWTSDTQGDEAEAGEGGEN
Mcl1-Bid inh: disrupts binding of human Mcl-1 to Bid peptide; Q07820; TR-FRET Mcl-1/Bid-Dy647 peptide binding, 1536-well; inhibition, % at 21.7 µM; hit rate 0.97% among 220,000;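 active = compounds that cut the binding signal by more than half at the single screening dose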;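 also: His-tagged Mcl-1 with europium anti-His antibody binding Bid BH3 peptide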
Mcl1 Noxa PPI: Mcl-1/Noxa interaction inhibition; Q07820; TR-FRET Mcl-1/Noxa peptide binding, 2 h; AID 1022; hit rate 1.5% among 220,000; inhibition, % at 21.7 µM;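 active = compounds that cut the protein-peptide binding signal by more than 50% relative to plate controls in a single-dose test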;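 also: His-tagged Mcl-1 with rhodamine Noxa BH3 peptide and terbium anti-His antibody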
Of the large screens only hits and unclear results are named; the others gave an inactive call; [ ] = another dose, or the depositor's remark.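 The calls were made as follows, unless noted: active = inhibition above about 30% (limit read from the data); inactive = the rest.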

CCc1cc(N2CCOCC2)cc2c1[nH]c1ccccc12	Mcl1 Noxa PPI 70
COc1cc(/C=C2\SC(=S)NC2=O)ccc1OS(=O)(=O)c1ccccc1	Mcl1 Noxa PPI 79
Cc1ccc(Nc2cc(-n3nc(C)cc3C)ncn2)c(C)c1	Mcl1 Noxa PPI 56.4
CCCC1(CCC)NC(=O)N(CC(=O)c2cc(C)n(-c3ccc4c(c3)OCO4)c2C)C1=O	Mcl1-Bid inh 51.4
CCCn1nc(NC(=O)c2cccs2)c2cc3cc(OC)ccc3nc21	14-3-3 Bad PPI 91.7[fluorescence artefact?]
Cc1cccc(NS(=O)(=O)c2cc(NC(=O)CC(=O)c3ccc([N+](=O)[O-])cc3)ccc2C)c1	NCF1 inh 35.3
COCCN(CCOC)C(=O)COC(=O)c1cc([N+](=O)[O-])ccc1Cl	none (no result: Mcl-1 Bim block)
CNc1nc(-c2ccccc2)[n+](-c2ccc(C)cc2)s1	eIF4E 4G PPI 39, NCF1 inh 94
CCC(c1nnnn1Cc1cccs1)N1CCN(C2CCCC2)CC1 (centres undefined)	Mcl1-Bid inh 54
Nc1ncnc2oc(-c3ccco3)c(-c3ccco3)c12	Mcl1 Noxa PPI 82.1
Cc1ccc2nc(-c3ccc(SCC(=O)Nc4nnc(C)s4)nc3)[nH]c2c1	Mcl1-Bid inh 70, Mcl1 Noxa PPI 68
CCOC(=O)CSc1n[nH]c(NC(=O)c2cccc(C(F)(F)F)c2)n1	none
Cc1ccc(-n2c(SCC(=O)NCCN3C(=O)CSC3=O)nnc2-c2ccccc2)cc1	none
O=C(CN1C2=NCCCN2c2ccccc21)c1ccc([N+](=O)[O-])cc1	none
CC(C)n1c(Nn2cnnc2)nc2ccccc21	Mcl1 Noxa PPI 103
CCc1nc(N2CCN(Cc3ccc4c(c3)OCO4)CC2)c2oc3ccccc3c2n1	14-3-3 Bad PPI 80
O=[N+]([O-])c1cc(/C=N\O)ccc1Oc1ccc(F)cc1	14-3-3 Bad PPI 85
Cc1cccc(NS(=O)(=O)c2cc(C(=O)NCCC3=CCCCC3)ccc2Cl)c1	none
Cc1ccc(Cl)c(OC(=O)c2nn(C(C)C)c(=O)c3ccccc23)c1	none
CCOC(=O)C1CCN(Cc2ccccc2C(F)(F)F)CC1	none
O=C(CCS(=O)(=O)c1cccs1)N1CCCC1	eIF4E 4G PPI 50
Cc1ccc(-n2c(C)cc(C3N=C(N)Nc4nc5ccccc5n43)c2C)c(C)c1 (centres undefined)	NCF1 inh 30
Oc1ccccc1NCC(O)Cn1ccc2ccccc21 (centres undefined)	Mcl1 Noxa PPI 74
O=C(CSc1nc(-c2ccccc2)cc(C(F)(F)F)n1)N1CCOCC1	Mcl1-Bid inh 77.0
Cc1ccc(C(=O)OC/C(O)=C(\C#N)c2nc3ccccc3[nH]2)cc1S(=O)(=O)N1CCOCC1	none
COC(=O)CCN(C(=O)c1ccc2c(c1)OCO2)c1ccccn1	none
CN1C(=O)C2(C(C#N)=C(N)Oc3n[nH]c(-c4ccc(Cl)cc4)c32)c2ccccc21 (centres undefined)	none
CCOc1ccc(NC(=O)COn2nnc3ccc(S(=O)(=O)N4CCOCC4)cc32)cc1	Mcl1 Noxa PPI 70.7
CCOC(=O)C1CCCN(Cc2ccccc2F)C1 (centres undefined)	14-3-3 Bad PPI 73
CC(C)Cn1ccc(=O)n(CC(C)C)c1=O	Mcl1-Bid inh 55
CCO[C@H]1OC(C(=O)Nc2ccccc2)=C[C@@H](c2ccc(C(F)(F)F)cc2)[C@@H]1CCCO	none
O=C(COC(=O)c1cccs1)NCC1CCCCC1	none
COc1ccc2[nH]c3c(C)c4ccncc4c(C)c3c2c1	eIF4E 4G PPI 33.4, NCF1 inh 91.8, Mcl1 Noxa PPI 85.6 (no result: Mcl-1 Bim block)
CCCN(CC1CC1)C(=O)CSc1ncnc2sccc12	none
CCOc1cc(C(=O)Nc2ccc(F)cc2)cc(Br)c1OC	none
COc1cccc(C(=O)N(Cc2ccccc2)Cc2cc3cc4c(cc3[nH]c2=O)OCCO4)c1	none
O=C(CSc1ccccn1)N/N=C/c1cc([N+](=O)[O-])ccc1O	none (no result: Mcl-1 Bim block)
O=C(CS(=O)(=O)c1c[nH]c2ccccc12)N1CCc2ccccc21	none
COc1ccc(CN2CCN(C(=O)c3cccnc3)CC2)cc1Br	none
O=C(NN1CCOCC1)c1cccc(COc2cccc(Br)c2)c1	14-3-3 Bad PPI 93
COc1ccc(C(=O)/C=C/C(=O)N(CC(=O)NC2CCCCC2)Cc2ccccc2)c(O)c1	NCF1 inh 30
O=C(Cc1cccs1)N/N=C/C=C/c1ccco1	Mcl1 Noxa PPI 70
COc1ccccc1C(=O)NNC(=O)CCCN1C(=O)/C(=C/c2cccs2)SC1=S	Mcl1 Noxa PPI 52.1
O=[N+]([O-])c1ccc(O)c(C=Nc2ccc3nc(-c4ccccc4)[nH]c3c2)c1	Mcl1-Bid inh 63, Mcl1 Noxa PPI 62
COc1cc2c(cc1OC)CN(CC(=O)Nc1ccc(C#N)cc1)CC2	Mcl1-Bid inh 98
CSC1=C(C#N)C(=O)NC(c2ccc(Cl)cc2)S1 (centres undefined)	none (no result: Mcl-1 Bim block)
Cc1cccc(NC(=O)C2C(C(=O)O)C3C=CC2C32CC2)c1C (centres undefined)	Mcl1-Bid inh 97.4
COc1ccc(C(=O)n2c(SC)nc3cc4c(cc32)OCCO4)cc1	none
CN(C)CCCOc1ccc(Cl)cc1Br	Mcl1-Bid inh 53.4
CCCCn1c(SCC(=O)NC(=O)NCc2ccco2)nc2cc(S(N)(=O)=O)ccc21	Mcl1 Noxa PPI 63
NC(=S)N/N=C1\CCOc2ccc(F)cc21	none (no result: Mcl-1 Bim block)
Cc1c(Cc2ccccc2)c(=O)oc2c(O)c(O)ccc12	Mcl1 Noxa PPI 88
Cc1oc(-c2ccccc2)cc1C(=O)Nc1ccc(N(C)C)cc1	Mcl1 Noxa PPI 73
CC1c2ccccc2SC(CCCN(C)C)c2ccccc21 (centres undefined)	none
Cc1ccc(NS(=O)(=O)c2cc([N+](=O)[O-])ccc2NNC(=S)Nc2cccc(Cl)c2)c(C)c1	Mcl1 Noxa PPI 88
C=CCNCCCOc1ccc(C(C)(C)c2ccccc2)cc1	Mcl1-Bid inh 52.4
Cc1c2n(c3ccccc13)CC/C2=N\O	none (no result: Mcl-1 Bim block)
c1ccc(-c2nn[nH]n2)nc1	none (no result: Mcl-1 Bim block)
O=C(/C=C\c1ccc(-c2cccc([N+](=O)[O-])c2)o1)N1CCOCC1	none
Cn1ccnc1SCC(=O)Nc1sccc1C#N	none
COc1ccccc1/C=C(/C(=O)OCC(=O)Nc1ccc(N(C)C)cc1)c1ccccc1	Mcl1 Noxa PPI 69
COc1ccc(C(=O)/C=C/C(=O)N(CC(=O)NC2CCCCC2)CC2CCCO2)c(O)c1 (centres undefined)	Mcl1 Noxa PPI 68
O=C(Nc1nccs1)c1ccc(-c2ccc([N+](=O)[O-])cc2)o1	Mcl1 Noxa PPI 66
CCOC(=O)c1ccccc1NC(=O)Cn1cnc2c(nnn2-c2ccc(C)cc2)c1=O	eIF4E 4G PPI 50
